# Measurements published in PubChem BioAssay AID488908 (National Center for Advancing Translational Sciences (NCATS), 2010).
# Results filed as inconclusive are left out. Unmarked numbers belong to inactive results. The source made the active and inactive calls. Calls come from the whole dose curve; as a rule, active = well fitted inhibition curve with a large enough effect; inconclusive = small, poorly fitted or top-dose-only effect; inactive = flat fitted curve, though single readings scatter.
# Test: Secondary Assay for lipid storage modulators: Cytotoxcity for probe SAR
# Details: Drosophila S3 cells viability, CellTiter-Glo luminescence, 24 h, with oleic acid added (1 µL, 400 µM); series mostly up to 46.1 µM; activity change, negative = cytotoxicity: at the top concentration
# Outline: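 CellTiter-Glo luminescence read after 24 h at 24 degrees C; embryonic Drosophila S3 cells (5,000/well) were co-treated with oleic acid (400 uM stock) and a range of compound concentrations.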
SMILES,"activity change, negative = cytotoxicity",Potency
CCOc1ccc(CCNC(=O)C2=C(C)OCCO2)cc1OCC,-6.76%,
Cc1cc(SCc2sc(-c3ccc(C(F)(F)F)cc3)nc2C)ccc1OCC(=O)O,-12.1%,
CCOc1ccc(CCNC(=O)c2ccc(N3N=C(C)CC3=O)cc2)cc1OCC,-8.66%,
O=C(O)c1cccc(-c2noc(-c3ccccc3F)n2)c1,-10.1%,
CCOc1ccc(CCNC(=O)c2ccc(C3(C(F)(F)F)N=N3)cc2)cc1OCC,-8.66%,
COc1ccc(NC(=S)N2CCN(c3cccc(Cl)c3)CC2)c(OC)c1,-20.9%,
O=C(NC1CCCc2c1cnn2-c1ccc(F)cc1F)c1ccc(C2(C(F)(F)F)N=N2)cc1 (stereo not given),,3.97 µM (active)
O=C(NC1CCCc2c1cnn2-c1ccc(F)cc1F)c1ccc2cc[nH]c2c1 (stereo not given),,22.3 µM (active)
O=C(NCCc1ccc2c(c1)OCO2)c1cc2sccc2[nH]1,-4.89% [at 30.7 µM],
COc1ccc(Cl)cc1NC(=S)N1CCN(c2ccc(F)cc2)CC1,-5.01%,
